In PubChem BioAssay (Tox21) one finds Potency, outcome and PLD induction data, which are given here for eight compounds.

A short description of experiment [1]: A CellTox Green Cytotoxicity Assay to monitor cytotoxicity in HEK293 cells - 32 hour (AID 1224881). Also: nearly all actives have a fitted effect of over 40% in size. Also: potency is read from the fitted curve at half-maximal effect. Summed up: (§1)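 Seeding of HEK293 cells together with cytotoxicity dye preceded a 5 h incubation at 37 C/5% CO2. Test compounds in DMSO were then added and fluorescence monitored across 40 h.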
Experiment [2] in a line: A CellTox Green Cytotoxicity Assay to monitor cytotoxicity in HepG2 cells - 0 hour (AID 1224882). Also: nearly all actives have a fitted effect of over 35% in size. Summed up: (§2)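 Nonlytic assay: viable cells exclude the dye, so fluorescence scales with cell death. HepG2 at 600 cells/well, compounds added after 5 h, signal read across 40 h.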
A short description of experiment [3]: A CellTox Green Cytotoxicity Assay to monitor cytotoxicity in HepG2 cells - 32 hour (AID 1224883). Also: nearly all actives have a fitted effect of over 50% in size. Also: potency is read from the fitted curve at half-maximal effect. Summed up:
as §2

The nature of experiment [4]: A CellTox Green Cytotoxicity Assay to monitor cytotoxicity in HEK293 cells - 8 hour (AID 1224884). Also: nearly all actives have a fitted effect of over 35% in size. Summed up:
as §1

A short description of experiment [5]: qHTS RealTime-Glo MT Cell Viability Assay in HepG2 cells - 16 hour (AID 1224885). Also: nearly all actives have a fitted effect of over 50% in size. Summed up: (§3)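 Viability was tracked continuously by NanoLuc luminescence from prosubstrate reduced by living HepG2 cells, at successive time points over 40 h of compound exposure. Cells with reagent were preincubated 5 h at 37 °C before compound addition.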
The nature of experiment [6]: qHTS RealTime-Glo MT Cell Viability Assay in HEK293 cells - 24 hour (AID 1224886). Also: nearly all actives have a fitted effect of over 50% in size. Also: potency is read from the fitted curve at half-maximal effect. The procedure, abridged: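 Viability tracked continuously by luminescence as live cells reduce a prosubstrate for NanoLuc; HEK293 cells preincubated 5 h, compound-treated at 37 C, and read at 0, 8, 16, 24, 32 and 40 h.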
(In general: qHTS replaces the single test concentration by a dilution series.)

The nature of experiment [7]: A CellTox Green Cytotoxicity Assay to monitor cytotoxicity in HEK293 cells - 16 hour (AID 1224888). Also: nearly all actives have a fitted effect of over 35% in size. Also: potency is read from the fitted curve at half-maximal effect. Summed up:
as §1

Experiment [8] can be described thus: qHTS RealTime-Glo MT Cell Viability Assay in HepG2 cells - 0 hour (AID 1224889). Also: nearly all actives have a fitted effect of over 50% in size. Summed up:
as §3

Experiment [9] can be described thus: A CellTox Green Cytotoxicity Assay to monitor cytotoxicity in HepG2 cells - 8 hour (AID 1224890). Also: nearly all actives have a fitted effect of over 45% in size. Summed up: as §2
Experiment [10] is described as follows: qHTS assay to identify small molecule antagonists of the estrogen receptor alpha (ER-alpha) signaling pathway using the BG1 cell line in the presence of 0.1 nM 17-beta-estradiol - cell viability counter screen (AID 1259241). Also: nearly all actives have a fitted effect of over 40% in size. The procedure, abridged: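 VM7Luc4E2, 4,000 cells/well, phenol red-free medium + 10% charcoal-stripped FBS; 24 hr plating; cpd + 0.1 nM E2 final, 22 hr 37C/5% CO2; CellTiter-Fluor 30 min, fluorescence.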

A short description of experiment [11]: qHTS assay to identify small molecule antagonists of the androgen receptor (AR) signaling pathway using the MDA cell line in the presence of 0.5 nM R1881 - cell viability counter screen (AID 1259242). Also: nearly all actives have a fitted effect of over 45% in size. The procedure, abridged: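 R1881 at 0.5 nM final stimulated MDA-kb2 cells during 16 hr compound treatment at 37C. Cytotoxicity read: CellTiter-Fluor fluorescence after 30 min.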

Experiment [12] is described as follows: qHTS assay to identify small molecule HDAC inhibitors (AID 1259364).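 Also: wild-type HCT-116 cells with endogenous class I/II HDAC activity; top concentration of the series differs between compounds; nearly all actives have a fitted effect of over 45% in size.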 Summed up:
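Relative class I and II HDAC activity is taken from the luminogenic signal in HCT-116 cells, with compound exposure 2 hr and reagent development 30 min at room temperature.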

The nature of experiment [13]: qHTS assay to identify small molecule HDAC inhibitors - cell viability counter screen (AID 1259365). Summed up: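 Luminescence from CellTiter-Glo, developed 30min at room temperature, reports viability of wild-type HCT-116 cells treated 2hr with compounds at 37 C and 5% CO2 after overnight plating.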
Experiment [14] in a line: qHTS assay to identify small molecule agonists of the sonic hedgehog signaling (Shh) pathway - cell viability counter screen (AID 1259366). Also: nearly all actives have a fitted effect of over 50% in size. The procedure, abridged: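 Cytotoxicity counter screen run in the same wells as the Shh reporter assay. NIH/3T3 cells carrying a Gli1 response element–driven luciferase were treated with DMSO-dissolved compounds for 24hr, and live-cell protease activity was measured with CellTiter-Fluor.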

Experiment [15] is described as follows: qHTS assay to identify small molecule antagonists of the sonic hedgehog signaling (Shh) pathway - cell viability counter screen (AID 1259367). Also: nearly all actives have a fitted effect of over 55% in size. Summed up:
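Cells: 3T3 Gli1-Luc, 2,000/well, 4 hr pre-incubation. Compounds in DMSO, then conditioned medium. Incubation 24 hr, 37C, 5% CO2. CellTiter-Fluor at 23 hr, 1 hr, fluorescence.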

Experiment [16] can be described thus: qHTS assay to identify small molecule agonists of the sonic hedgehog signaling (Shh) pathway (AID 1259368; calls by dose curve;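 also: NIH/3T3-derived 3T3Gli1-Luc cells carrying a stable Gli1-driven firefly luciferase reporter; series mostly up to about 92 µM; nearly all actives have a fitted effect of over 15% in size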). The procedure, abridged:
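Mouse fibroblast (NIH/3T3) reporter cells with stably integrated Gli1-Luc were treated 24 hr with compound; firefly luciferase luminescence served as the read-out.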

The target in experiment [17] is Estrogen receptor (Homo sapiens) (UniProt P03372). Briefly: qHTS assay to identify small molecule antagonists of the estrogen receptor alpha (ER-alpha) signaling pathway using the BG1 cell line in the presence of 0.1 nM 17-beta-estradiol (AID 1259244). Also: nearly all actives have a fitted effect of over 50% in size. Summed up:
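VM7Luc4E2; 4xERE-luciferase; 0.1 nM E2 final; 22 h co-incubation, 37C; ONE-Glo luminescence after 30 min at room temperature.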

Experiment [18] is described as follows: qHTS RealTime-Glo MT Cell Viability Assay in HEK293 cells - 8 hour (AID 1224887). Summed up: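 Tox21 screen in HEK293 using RealTime-Glo MT chemistry, with cells and reagent co-dispensed. Luminescence proportional to viable cell number was captured at intervals during 40 h compound exposure at 37 C.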
The nature of experiment [19]: qHTS assay to identify small molecule phospholipidosis (PLD) inducers (AID 1259344; active = well fitted curve in the direction sought with a large enough effect; an effect the other way counts as inactive or inconclusive). The procedure, abridged: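 Phospholipidosis is scored by imaging LipidTOX-stained pits in HepG2 cells exposed to compound for 24 h at 37 C; pit counts and integrated intensities per well and per cell serve as outputs.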

Values without a mark were called inactive. Records with an inconclusive call do not appear. Activity calls are given as the source filed them. Unless noted, calls follow the shape of the dose curve; as a rule, active = well fitted curve in the direction sought with a large enough effect in the repeat runs; inconclusive = weak or mixed curves; inactive = no such curve, though single readings can be large; an effect the other way counts as inactive or inconclusive.
% is scaled to controls: 0 for no effect and ±100 for the full control effect.

Chain of Estrogen receptor (Homo sapiens) (P03372 whole entry, looked up): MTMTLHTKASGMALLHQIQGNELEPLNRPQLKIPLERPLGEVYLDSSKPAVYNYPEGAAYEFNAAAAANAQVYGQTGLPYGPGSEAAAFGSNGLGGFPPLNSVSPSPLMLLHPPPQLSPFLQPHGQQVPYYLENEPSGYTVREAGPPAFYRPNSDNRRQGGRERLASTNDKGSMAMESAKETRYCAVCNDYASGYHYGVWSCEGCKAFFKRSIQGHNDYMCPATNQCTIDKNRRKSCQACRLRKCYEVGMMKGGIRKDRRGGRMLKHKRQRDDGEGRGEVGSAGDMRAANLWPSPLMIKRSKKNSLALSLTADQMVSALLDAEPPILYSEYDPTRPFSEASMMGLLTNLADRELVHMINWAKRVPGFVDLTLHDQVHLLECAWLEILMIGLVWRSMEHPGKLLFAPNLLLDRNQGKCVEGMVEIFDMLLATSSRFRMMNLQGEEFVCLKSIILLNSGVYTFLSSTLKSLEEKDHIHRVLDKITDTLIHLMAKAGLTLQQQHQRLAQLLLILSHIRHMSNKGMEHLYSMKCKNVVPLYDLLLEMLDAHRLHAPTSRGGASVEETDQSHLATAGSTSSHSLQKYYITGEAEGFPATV

For the compound `CCCCOC(=O)CCCCCCCC(=O)OCCCC`, the Potency entry in experiment [1], in experiment [2], in [3], in experiment [4], in experiment [5] and in experiment [6] was “inactive” throughout. The Potency result in [7], in experiment [8], in experiment [9], in [10], in experiment [11] and in experiment [12] was “inactive” throughout. Besides, the Potency entry in [13], in experiment [14] and in experiment [15] was “inactive” in each case. Also, the result in experiment [16] was inactive.

Take `C=C(C)C(=O)OCCO`: the Potency entry in [1], in [2], in [3], in [5], in [6] and in experiment [7] was “inactive” each time. The Potency entry in [8], in experiment [9], in [10], in experiment [11], in experiment [17] and in experiment [12] was “inactive” each time. Besides, the Potency entry in experiment [14] and in experiment [15] was “inactive” each time. For the same compound, the outcome in experiment [16] was inactive.

As for `CCCCCCc1ccc(-c2ccc(C#N)cc2)cc1`, the Potency entry in experiment [1], in [2], in [3], in experiment [5], in experiment [6] and in experiment [18] was “inactive” each time. Also, the Potency entry in experiment [7], in experiment [8], in experiment [9], in experiment [10], in experiment [11] and in experiment [12] was “inactive” in each case. Besides, the Potency result in experiment [13], in experiment [14] and in experiment [15] was “inactive” throughout. Besides, in experiment [16], the outcome was inactive.

Turning to `CNC(=O)CN(CCN(CCN(CC(=O)[O-])CC(=O)NC)CC(=O)[O-])CC(=O)[O-].O.[Gd+3]`, the Potency result in experiment [1], in [2], in experiment [3], in experiment [5], in experiment [6] and in experiment [7] was “inactive” in each case. The Potency result in experiment [8], in experiment [9], in [10], in experiment [11], in [17] and in [19] was “inactive” throughout. Moreover, the Potency entry in experiment [12], in [13], in [14] and in [15] was “inactive” throughout. Moreover, in experiment [16], the result was inactive.

On to `O=[N+]([O-])c1cccc(S(=O)(=O)O)c1`, for which the Potency result in [1], in [2], in experiment [3], in [5], in [7] and in experiment [8] was “inactive” each time. Besides, the Potency result in [9], in experiment [10], in [12], in experiment [14] and in experiment [15] was “inactive” in each case. Further, the Potency in experiment [6] is 22.2 µM (active). Besides, the compound was classed as inactive in experiment [16].

Regarding `CN1C[C@H]2c3ccccc3Oc3ccc(Cl)cc3[C@@H]2C1`, the Potency entry in [1], in [2], in experiment [5], in [6], in [18] and in experiment [9] was “inactive” throughout. In addition, the Potency entry in [10], in experiment [11], in experiment [17] and in [12] was “inactive” each time. Also, the Potency in experiment [3] was 26.8 µM (active). Moreover, the PLD induction in experiment [19] is 1.39% [at 7.66 µM]. Moreover, the compound was classed as inactive in [16].

Consider `CCCCCCCCCCCCCCOS(=O)(=O)O`, for which the Potency in experiment [1] was 43.6 µM (active); in experiment [3] it was 38.9 µM (active); in experiment [7], 43.6 µM (active). Further, the Potency entry in experiment [2], in [5], in experiment [6], in experiment [8], in [10] and in experiment [11] was “inactive” each time. Moreover, the Potency entry in [17], in experiment [12], in [13], in [14] and in experiment [15] was “inactive” in each case. Moreover, the result in [16] was inactive.

Consider `CC1=CCCC(C)(C)C12CCC(C)O2` (stereo unspecified), for which the Potency result in [1], in experiment [2], in experiment [3], in experiment [5], in [6] and in experiment [18] was “inactive” each time. The Potency result in experiment [7], in [8], in experiment [9], in experiment [10], in [11] and in experiment [12] was “inactive” in each case. The Potency result in [13], in experiment [14] and in experiment [15] was “inactive” each time. Moreover, the call in experiment [16] was inactive.
